The list is not random: actives were taken first. Their share in the collection is about 3.5%.
MITF primary – MITF inhibitors, primary screen, biochemical, AlphaScreen, human; Microphthalmia-associated transcription factor (Homo sapiens), O75030; 0.91% of 650,000 active; AID 1259374, 2018; AlphaScreen MITF homodimerization, bead proximity signal; inhibition, % at 2.6 µM; in the data active = inhibition above about 50%;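 also: 0% = vehicle wells with protein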
GPR151 ag – activators of human GPR151, primary screen, cell-based, PathHunter beta-arrestin, luminescence. G-protein coupled receptor 151 (Homo sapiens), Q8TDV0. PathHunter beta-arrestin GPR151 cells. activation, % at 11.2 µM. 1% of 650,000 active. AID 1508602, 2020; in the data active = activation above about 4.9%;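 also: 0% = median of compound wells and 100% = cells with positive control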
Target sequence (Q8TDV0 whole entry, looked up): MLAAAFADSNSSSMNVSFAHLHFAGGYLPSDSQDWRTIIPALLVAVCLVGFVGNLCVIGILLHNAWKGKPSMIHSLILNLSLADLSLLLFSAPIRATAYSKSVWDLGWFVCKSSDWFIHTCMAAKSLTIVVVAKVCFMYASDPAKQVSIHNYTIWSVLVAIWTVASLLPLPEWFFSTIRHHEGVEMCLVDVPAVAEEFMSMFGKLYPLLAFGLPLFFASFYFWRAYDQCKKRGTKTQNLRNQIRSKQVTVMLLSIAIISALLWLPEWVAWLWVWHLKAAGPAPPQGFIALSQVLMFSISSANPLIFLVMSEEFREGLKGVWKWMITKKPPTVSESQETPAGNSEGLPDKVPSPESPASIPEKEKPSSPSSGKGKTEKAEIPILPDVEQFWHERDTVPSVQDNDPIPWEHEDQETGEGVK
FBW7 activator – FBW7 E3 ligase activators, primary screen, biochemical, AlphaScreen, human | F-box/WD repeat-containing protein 7 (Homo sapiens), Q969H0 | AlphaScreen FBW7–phospho-cyclin E peptide binding, activator screen | normalized activity (activation), % at 26.1 µM | 0.13% of 650,000 active; in the data active = normalized activity above about 1.9%;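 also: purified mutant Fbw7 with reduced substrate affinity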
TEAD-YAP inh – TEAD-YAP interaction inhibition, primary screen, TEAD-YAP interaction inhibitor project, luminescence, HEK-TIYL cells; 1.4% of 640,000 active; inhibition, % at 9.12 µM; AID 1259422, 2018; TEAD-Gal4/YAP UAS-luciferase luminescence; in the data active = inhibition above about 32%;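 also: 0% = median of test compound wells and 100% = reference inhibitor wells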
MITF confirm – MITF inhibitors, retest of hits, confirmation, biochemical, AlphaScreen, triplicate; shares compounds with MITF primary; AlphaScreen MITF homodimerization, biotin/His-MITF beads; inhibition, % at 2.6 µM; 16% of 4,700 active; AID 1259372, 2018;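 active = inhibition above a cutoff derived from the DMSO control wells, cut at about 28% in these data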;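 also: 0% = MITF dimer wells with DMSO only; inhibitors lower the bead chemiluminescence by keeping MITF from dimerizing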
AlphaScreen intf2 – AlphaScreen optical interference compounds, counter-screen for MITF inhibitor project, biochemical, triplicate; shares compounds with MITF primary; LysRS AlphaScreen counterscreen, signal interference; inhibition, % at 2.6 µM; 7.6% of 4,700 active; AID 1259376, 2018;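 active = inhibition above a cutoff derived from the DMSO control wells, cut at about 30% in these data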
An asterisk follows results filed as active; · = not tested or not shown.

SMILES	MITF primary	GPR151 ag	FBW7 activator	TEAD-YAP inh	MITF confirm	AlphaScreen intf2
COc1cccc(C=C2C(=O)NC(=O)NC2=O)c1OCc1ccccc1Cl	5	3	0	0	·	·
O=C(CNCCN1CCOCC1)NCc1ccc2c(c1)OCO2	84*	0	0	7	19	14
O=S(=O)(c1ccc(F)cc1)N1CCN(Cc2ccncc2)CC1	73*	-1	0	0	13	19
CCOC(=O)N1CCN(C(=O)C2CCN(Cc3ccccc3OC)CC2)CC1	54*	-1	0	-4	2	17
O=C(c1cccc(F)c1)N1CCN(Cc2cccc(Br)c2)CC1	50	0	0	11	·	·
CCN(C(=O)c1cc2c(=O)n3cccc(C)c3nc2n1C)c1ccccc1	53*	0	1	12	-3	8
Cc1ccc(OCCOCCN2CCN(C)CC2)c(C)c1	65*	2	0	-1	12	20
O=C1NCCN(Cc2ccc(F)c(F)c2)C1CC(=O)N1CCC(CO)CC1 (stereo not given)	4	1	0	2	·	·
COc1ccc(OC)c(CN2CCN(C(=O)c3cccnc3)CC2)c1	59*	-2	1	-5	6	18
c1ccc(CN2CCN(C3CCCC3)CC2)nc1	74*	-1	0	-9	11	10
CC(=O)N1CCN(Cc2ccccc2[N+](=O)[O-])CC1	-14	0	0	1	·	·
O=C(NCc1ccccc1)c1nnc(Cc2cccc(Cl)c2)o1	-2	0	0	-5	·	·
C=CCc1ccc(OCCCNC(C)CC)c(OC)c1 (stereo not given)	13	1	0	12	·	·
Brc1ccccc1Cn1cnc2ccccc21	-5	1	0	11	·	·
COc1ccc(CN2CCN(Cc3ccncc3)CC2)cc1	57*	-1	0	11	-3	11
Cc1nn(C)c(C)c1-c1nc(NCCCN2CCCC2=O)c2ncn(-c3ccccc3)c2n1	-7	0	0	18	·	·
C1=CCC(CN2CCN(C3CCCCCC3)CC2)CC1 (stereo not given)	76*	2	0	4	-4	-7
Cc1nc(NCc2cccnc2)c2c(C)c(C)sc2n1	-3	-1	0	4	·	·
COc1cc(CN2CCN(Cc3ccccc3Br)CC2)cc(OC)c1O	68*	-1	1	-1	2	18
N#Cc1c(NC(=O)COC(=O)CN2C(=O)c3ccccc3C2=O)sc2c1CCCCC2	-5	-1	0	1	·	·
Cc1cc([N+](=O)[O-])cc2c1N(C)C(=O)C2=O	16	-1	0	19	·	·
Cc1cc(C)c(OCC(O)CN2CCN(Cc3ccc4c(c3)OCO4)CC2)c(C)c1 (stereo not given)	52*	-1	0	-1	-5	-7
COC(=O)c1cc(NC(C)=O)ccc1Cl	-1	0	0	8	·	·
Cc1cc(C(=O)N(CCn2cccn2)c2nc3c(F)cccc3s2)on1	-3	3	0	-27	·	·
COc1ccc(CN2CCN(Cc3ccc(F)cc3)CC2)c(OC)c1	81*	0	0	0	8	20
SMILES	MITF primary	GPR151 ag	FBW7 activator	TEAD-YAP inh	MITF confirm	AlphaScreen intf2
COc1ccc(CCN(Cc2ccccn2)C(=S)Nc2cc(C)cc(C)c2)cc1OC	2	-1	0	-4	·	·
O=C(Nn1c(SCc2cccc([N+](=O)[O-])c2)nc2ccccc2c1=O)c1ccccc1	9	2	0	-35	·	·
Fc1ccccc1OCCN1CCN(Cc2ccccc2)CC1	73*	2	0	-12	2	-5
Cc1cccnc1NCc1ccc(O)c2ncccc12	64*	1	-1	-4	52*	91*
Cn1c(-c2ccc(Br)cc2)cnc1NCc1ccc(C#N)cc1	33	0	0	-17	·	·
O=C(Cn1cnc2sc3c(c2c1=O)CCC3)Nc1ccc(Oc2ccccc2)cc1	7	1	0	7	·	·
O=C(CNCc1ccccn1)NCc1ccc(Cl)cc1	74*	1	-1	5	31*	100*
CN1CCC(=NNc2nc3ccccc3[nH]2)CC1	53*	-1	0	-26	8	2
